Screening data as filed in PubChem BioAssay.
This is one part of a sample in which hits are shown more often than they occur.
Lassa entry inh – qHTS for Inhibitors of binding or entry into cells for Lassa Virus; Lassa virus pseudotype entry inhibition, cell reporter; Potency, µM (titrated, usually from 37.9 µM), for inactives: at the highest dose activity change, negative = inhibition, most hits filed as inhibitors; 300,000 tested, 1.2% active; calls by dose curve; tested in HEK293 cells; also: potency is read from the fitted curve at half-maximal effect; % is scaled to controls: 0 for no effect and ±100 for the full control effect; nearly all actives have a fitted effect of over 50% in size
Marburg entry inh – qHTS for inhibitors of binding or entry into cells for Marburg Virus; Marburg virus pseudotyped entry inhibition, cell reporter; 300,000 tested, 1.8% active; AID 540276, 2011; Potency, µM (top dose mostly 37.8 µM), for the others: at the top dose activity change, negative = inhibition, usual class: inhibitors; calls by dose curve; tested in HEK293 cells; also: potency is read from the fitted curve at half-maximal effect; % is scaled to controls: 0 for no effect and ±100 for the full control effect
AMA1-RON2 inh – qHTS for Inhibitors of AMA1-RON; Towards Development of Antimalarial Drug Lead: Primary Screen; AID 720542, 2013; Potency, µM (titrated, usually from 58.2 µM), inactives show at the top dose activity change, negative = inhibition, usual class: inhibitors; 360,000 tested, 0.2% active; AlphaScreen AMA1-biotinylated RON2 peptide binding; Plasmodium falciparum AMA1 (3D7) - RON2 peptide interaction; active = well fitted inhibition curve with a large enough effect; inconclusive = small, poorly fitted or top-dose-only effect; inactive = no such curve, though single readings can be large or run the other way;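 also: potency is read from the fitted curve at half-maximal effect; 0% = vehicle wells and -100% = peptide control; nearly all actives have a fitted effect of over 45% in size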
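AMA1 (3D7) with his tag at 25 nM final met compounds first, then biotinylated RON2 peptide at 25 nM; detection used donor plus acceptor beads, 10 µg/mL apiece, read by AlphaScreen after 30 min at room temperature.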
Shiga toxin inh – A qHTS for Small Molecule Inhibitors of Shiga Toxin. Vero cells, Shiga toxin protein synthesis inhibition reporter. inhibition, % at 38.7 µM. 290,000 tested, 9.2% active. AID 2315, 2010; in the data active = inhibition mostly above about 28%, no sharp cut-off; inactive = mostly below about 43%; also: 0% is about no effect
CHX counter – Cycloheximide Counterscreen for Small Molecule Inhibitors of Shiga Toxin. cell reporter, cycloheximide protein synthesis inhibition counterscreen. max response, %. 300,000 tested, 12% active. AID 2314, 2010; in the data active = max response mostly above about 13%, no sharp cut-off; inactive = mostly below about 14%; also: read at 38.3 µM for the half of the compounds with a filed dose; 0% is about no effect
* marks the source's active call; other numbers are inactive results; ? = inconclusive; . = no result shown; + = active, no number; [ ] = another dose, or the depositor's remark.

SMILES | Lassa entry inh | Marburg entry inh | AMA1-RON2 inh | Shiga toxin inh | CHX counter
COc1ccc(OC)c(C2c3c(oc4ccc(C)cc4c3=O)C(=O)N2CCCN(C)C)c1 (stereo not given) | 10%[46.1 µM] | . | . | . | .
COc1cccc(Nc2ncnc3sccc23)c1 | ? | 19%[46.1 µM] | -1% | 130* | 23*
Cc1nc2cc(NC(=O)NCc3ccc4c(c3)OCO4)ccc2o1 | 5% | 8% | -2% | 2 | -1
Cc1ccc(CNC(=O)[C@]2(C(F)(F)F)C[C@H](CCc3ccccc3)CCCO2)o1 | . | . | . | -5 | 10
CCOC(=O)c1ccc(NC(=O)c2nc[nH]c2C(=O)N(C)CCO)cc1 | . | . | -8% | . | .
O=C(NCCCl)c1ccc(OCc2ccccc2)cc1Cl | . | . | 0% | 66* | 34*
CCOC(=O)c1ccc(-c2ccc(N3C(c4cccc(OC)c4)=Cc4ccc(F)cc4C3CC(C)=O)cc2)cc1F (stereo not given) | . | . | 16% | . | .
Cc1cc2nc3c(nc2cc1C)CCCC3 | . | . | 1% | 108* | 59*
Cn1c2ccccc2c(=O)c2cc(C#Cc3ccsc3)ccc21 | . | . | 20% | 17 | 9.3*
Cc1cccc(NC(=O)C2CCCN2S(=O)(=O)c2ccc3nc(-c4ccccc4)[nH]c3c2)c1 (stereo not given) | -23%[46.1 µM] | . | . | . | .
COc1ccc2[nH]cc(/C=C/c3cc[n+](C)cc3)c2c1 | . | . | 0% | 2 | -1
C/C(=N\NC(=O)c1ccccn1)c1ccc(Cl)cc1 | ? | ? | 55% | 53* | 33*
COc1ccc(-c2nnc(NC(=O)C(C)C)s2)c(OC)c1 | . | . | -7% | 52 | 21*
Cc1ccccc1Cn1c(SCc2ccc(C(=O)NC(C)c3ccccc3)cc2)nc2ccncc21 (stereo not given) | -6%[46.1 µM] | ? | . | . | .
Cc1ccc(-c2nnc(-c3ccc4c(c3)OCO4)o2)cc1 | 4% | -20%[46.1 µM] | -1% | 101* | 46*
Cc1cc(Br)cc(Br)c1OCC(=O)NNC(=O)Nc1ccccc1 | -7% | -18%[46.1 µM] | 41% | . | .
O=C(NC1=NN(c2ccccc2)CC1)Nc1ccccc1F | . | . | -16% | 37* | 35*
O=C(C=Cc1ccco1)c1ccco1 | -15% | -7% | 6% | . | .
O=c1oc2cc(O)ccc2cc1-c1nc2c(s1)CCc1ccccc1-2 | ? | 14% | 18%[11.6 µM] | -7 | 2
C/C(=N\NC(=O)c1ccc(C)cc1)c1c(C)[nH]n(-c2ccccc2)c1=O | . | . | 56% | 99 | 30*
COc1ccc(S(=O)(=O)N(C)CC(=O)Nc2ccc3c(c2)OCO3)cc1 | -15% | 6% | 2% | 10 | 15
O=C(c1ccco1)N1CCN(c2ncnc3c(-c4ccccc4)nsc23)CC1 | ? | ? | -4% | 48 | 17
Cc1ccc(CNC(=O)CSc2cc(C)[nH]c(=O)n2)cc1 | -1%[46.1 µM] | . | . | . | .
C/C(=N\NC(=O)c1ccc2c(c1)OCO2)c1ccc(C(=O)O)s1 | -19% | 0%[46.1 µM] | 2% | 54* | 31*
O=C(Nc1ccc(Cl)c(Cl)c1)c1ccc(Cn2cc(Cl)cn2)cc1 | . | 1% | 7% | + | 32*
SMILES | Lassa entry inh | Marburg entry inh | AMA1-RON2 inh | Shiga toxin inh | CHX counter
CCn1nccc1C(=O)Nc1ccc(C(=O)OC(C)C)cc1 | . | . | -3% | . | 24*
CC(C)NC(=O)NC(=O)CSc1nnc(COc2ccccc2F)n1C(C)C1CC2CCC1C2 (stereo not given) | 18µM* | ? | -9% | 18 | -2
CCOc1cc(/C=C(/NC(C)=O)C(=O)O)cc(Cl)c1OCc1ccc(Br)cc1 | . | . | -4% | -11 | 0
Cc1ccc(NC(=O)c2ccc(NC(=O)N3CCSc4ncccc43)cc2)c(Cl)c1 | -7%[46.1 µM] | . | . | . | .
C/C(CC(=O)Nc1cc(C)ccn1)=N\NC(=O)c1ccc(C)cc1 | 8% | 21%[46.1 µM] | 24% | 53* | 29*
CCOC(=O)c1ccc(Oc2nc(OC)cc(OC)n2)cc1 | . | . | 8% | 16 | 8
COCc1ccc(CN2CCCC(C(=O)Nc3ccc(-c4cccc(OC)c4)cc3)C2)o1 (stereo not given) | . | . | -3% | 10 | 13
O=C(Nc1ccncc1)c1sc2ccccc2c1Cl | -20% | ? | 0% | 72* | 26*
Cn1c(N)c(C(=O)Nc2ccccc2F)sc1=S | . | . | 0% | 25 | 9.0*
COc1ccc(NC(=O)C2=C(C)Nc3ncnn3C2c2ccc(O)cc2)cc1 (stereo not given) | -14%[46.1 µM] | . | . | . | .
Cc1ccc2[nH]c(CNC(=O)c3ccccc3F)cc2c1 | ? | ? | 0% | 51 | 29*
COc1ccc(CNC(=S)N/N=C(\C)c2ccc(OC)cc2)cc1 | ? | -1%[46.1 µM] | 14% | 64* | 15
